According to PubChem BioAssay (Tox21):
Results filed as inconclusive are left out. Calls of active or inactive are those of the source. Unless noted, calls come from the whole dose curve; as a rule, active = well fitted curve in the direction sought with a large enough effect in the repeat runs; inconclusive = weak or mixed curves; inactive = no such curve, though single readings can be large; an effect the other way counts as inactive or inconclusive.

Experiments:
[1] = qHTS assay for small molecules that induce genotoxicity in human embryonic kidney cells expressing luciferase-tagged ATAD5 (AID 651632); note: % is set by controls: 0 for no effect and ±100 for the full control effect; nearly all actives have a fitted effect of over 15% in size
Method in brief: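 Increased luciferase signal from ATAD5-tagged reporter cells indicates DNA-damage-driven ATAD5 induction. HEK293T cells are treated for 16 hr at 37C before detection with Amplite.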

[2] = qHTS assay for small molecule agonists of the p53 signaling pathway - cell viability (AID 651633; calls by dose curve; note: nearly all actives have a fitted effect of over 30% in size; note: potency is the fitted concentration of half-maximal effect)
Method in brief: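 p53RE-bla cells were treated with compound for 16 hours at 37 C. Cytotoxicity was then measured as CellTiter-Glo luminescence after 30 min at room temperature.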

[3] = qHTS assay for small molecules that induce genotoxicity in human embryonic kidney cells expressing luciferase-tagged ATAD5 - cell viability (AID 651634; calls by dose curve; note: nearly all actives have a fitted effect of over 25% in size; note: potency is the fitted concentration of half-maximal effect)
Method in brief: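 Cytotoxicity counterscreen in HEK293T cells bearing an ATAD5-luciferase reporter: live-cell protease activity measured by CellTiter-Fluor fluorescence after 15.5 hr compound exposure.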

[4] = qHTS assay for small molecule disruptors of the mitochondrial membrane potential - cell viability (AID 720634; calls by dose curve;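 note: human HepG2 liver cancer cells; % is set by controls: 0 for no effect and ±100 for the full control effect; nearly all actives have a fitted effect of over 20% in size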)
Method in brief: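 After overnight attachment at 37 C, HepG2 cells received compound or DMSO vehicle for 1 hr. Viability is then taken from ATP-driven luminescence following a 30 min room-temperature CellTiter-Glo step.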

[5] = qHTS assay to test for compound auto fluorescence at 590 nm (red) in HepG2 cells (AID 720674); note: % is set by controls: 0 for no effect and ±100 for the full control effect
Method in brief: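 Fluorescence at 590 nm emission following 540 nm excitation was recorded from HepG2 wells one hour after compound transfer, with DMSO-only wells as vehicle and Rose Bengal sodium equivalency as the scale.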

[6] = qHTS assay to test for compound auto fluorescence at 535 nm (green) in HepG2 cells (AID 720675); note: % is set by controls: 0 for no effect and ±100 for the full control effect
[7] = qHTS assay to test for compound auto fluorescence at 460 nm (blue) in HEK293 cells (AID 720678); note: % is set by controls: 0 for no effect and ±100 for the full control effect
Method in brief: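 Intrinsic compound fluorescence is recorded in live HEK293 cultures after overnight incubation at 37C, 5% CO2, using excitation 405 nm and emission 460 nm. Values are referenced to triamterene.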

[8] = qHTS assay to test for compound auto fluorescence at 590 nm (red) in HEK293 cells (AID 720679); note: % is set by controls: 0 for no effect and ±100 for the full control effect
Method in brief: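 Red autofluorescence, HEK293 cells: 2,000 cells/well; attach 4-5 hr 37C; add 23 nL cpd or DMSO; incubate o/n 37C 5% CO2; read Ex540/Em590; Rose Bengal sodium reference.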

[9] = qHTS assay to test for compound auto fluorescence at 535 nm (green) in HEK293 cells (AID 720680); note: % is set by controls: 0 for no effect and ±100 for the full control effect
[10] = qHTS assay to test for compound auto fluorescence at 460 nm (blue) in HEK293 cell free culture (AID 720681); note: % is set by controls: 0 for no effect and ±100 for the full control effect
Method in brief: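 Compounds were added to cell-free DMEM with 10% FBS and fluorescence read directly. The blue channel used 405 nm excitation and 460 nm emission, with triamterene as the reference fluorophore.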

[11] = qHTS assay to test for compound auto fluorescence at 535 nm (green) in HEK293 cell free culture (AID 720682); note: % is set by controls: 0 for no effect and ±100 for the full control effect
Method in brief: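 No cells present: wells hold DMEM supplemented with 10% FBS, into which compound or vehicle is pinned. Green emission is then recorded (485 nm excitation, 535 nm emission) and scaled to fluorescein.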

[12] = qHTS assay to test for compound auto fluorescence at 590 nm (red) in HepG2 cell free culture (AID 720684); note: % is set by controls: 0 for no effect and ±100 for the full control effect
Method in brief: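 Compound was pinned into wells holding MEM with 10% FBS and no cells, and red fluorescence was read at Ex/Em 540/590 nm. Signal is expressed as auto fluorescence equivalency relative to Rose Bengal sodium.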

[13] = qHTS assay to test for compound auto fluorescence at 460 nm (blue) in HepG2 cell free culture (AID 720685); note: % is set by controls: 0 for no effect and ±100 for the full control effect
Method in brief: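 Compound (23 nL) or DMSO pinned into cell-free MEM with 10% FBS; blue fluorescence read at 405/460 nm excitation/emission, expressed as auto-fluorescence equivalency to triamterene.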

[14] = qHTS assay to test for compound auto fluorescence at 535 nm (green) in HepG2 cell free culture (AID 720686); note: % is set by controls: 0 for no effect and ±100 for the full control effect
[15] = qHTS assay to test for compound auto fluorescence at 460 nm (blue) in HepG2 cells (AID 720687); note: % is set by controls: 0 for no effect and ±100 for the full control effect
Method in brief: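 HepG2 cells in MEM with 10% FBS, attached overnight at 37 C, were exposed to compound or DMSO for 1 hr at 37 C, 5% CO2. Blue fluorescence was read at 405/460 nm, with triamterene as reference fluorophore.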

[16] = molecular target: Glucocorticoid receptor (Homo sapiens) (UniProt P04150); assay: qHTS assay to identify small molecule agonists of the glucocorticoid receptor (GR) signaling pathway (AID 720691; active = well fitted activation curve with a large enough effect in the signal ratio in the repeat runs, not every such curve was filed as active; the % refers to the signal ratio; note: potency is the fitted concentration of half-maximal effect); conditions: GR-bla HeLa, beta-lactamase reporter ratio, 18 h; activation: at 62.4 µM (top of the series) unless noted
Chain of Glucocorticoid receptor (Homo sapiens) (P04150 whole entry, looked up): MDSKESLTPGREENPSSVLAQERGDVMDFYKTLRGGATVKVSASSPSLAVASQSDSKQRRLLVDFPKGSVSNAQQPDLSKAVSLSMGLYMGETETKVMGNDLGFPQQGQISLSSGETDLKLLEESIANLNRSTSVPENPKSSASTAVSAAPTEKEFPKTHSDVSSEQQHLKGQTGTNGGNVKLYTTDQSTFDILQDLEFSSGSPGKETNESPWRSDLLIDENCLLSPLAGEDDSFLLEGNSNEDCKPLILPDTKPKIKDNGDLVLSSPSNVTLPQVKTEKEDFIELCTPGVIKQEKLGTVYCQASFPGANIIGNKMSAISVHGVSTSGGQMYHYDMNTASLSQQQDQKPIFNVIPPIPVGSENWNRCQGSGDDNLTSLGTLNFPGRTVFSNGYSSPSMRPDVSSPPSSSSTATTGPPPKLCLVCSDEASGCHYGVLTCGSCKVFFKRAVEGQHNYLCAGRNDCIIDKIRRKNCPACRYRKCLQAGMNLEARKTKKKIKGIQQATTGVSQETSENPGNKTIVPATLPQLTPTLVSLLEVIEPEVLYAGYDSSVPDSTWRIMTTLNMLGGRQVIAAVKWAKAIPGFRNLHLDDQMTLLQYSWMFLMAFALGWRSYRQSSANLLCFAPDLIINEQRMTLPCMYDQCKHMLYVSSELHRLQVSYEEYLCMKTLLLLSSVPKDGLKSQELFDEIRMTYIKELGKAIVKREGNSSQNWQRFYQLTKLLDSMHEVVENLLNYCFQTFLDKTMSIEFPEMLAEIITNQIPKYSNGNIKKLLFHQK
Method in brief: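 Agonist mode in a HeLa line carrying a GRE-controlled beta-lactamase reporter. Compounds act for 18 h at 37 C before a 2 h room-temperature FRET substrate step and fluorescence reading.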

[17] = molecular target: Glucocorticoid receptor (Homo sapiens) (UniProt P04150); assay: qHTS assay to identify small molecule antagonists of the glucocorticoid receptor (GR) signaling pathway (AID 720692; active = well fitted inhibition curve with a large enough effect in the signal ratio in the repeat runs, not every such curve was filed as active; the % refers to the signal ratio; note: % is set by controls: 0 for no effect and ±100 for the full control effect)
Method in brief: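 Cells plated, rested 4 h at 37 C/5% CO2; compounds in DMSO pin-transferred; dexamethasone added to 5 nM final; 18 h at 37 C; B/G FRET substrate added, 2 h room temperature; fluorescence measured.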

[18] = qHTS assay to test for compound auto fluorescence at 590 nm (red) in HEK293 cell free culture (AID 720683); note: % is set by controls: 0 for no effect and ±100 for the full control effect
Method in brief: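 Cell-free wells of DMEM with 10% FBS received compound, and intrinsic fluorescence was read at excitation/emission 540/590 nm. Values expressed as equivalence to Rose Bengal sodium.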

[19] = qHTS assay for small molecule disruptors of the mitochondrial membrane potential (AID 720635); note: potency is the fitted concentration of half-maximal effect
Method in brief: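 HepG2 cells exposed to compound 1 hr at 37C, then Mito-MPS dye 30 min. Ratio read of aggregate (540/590 nm) versus monomer (490/535 nm) fluorescence.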

CCOC(=O)C(F)(F)F
inactive: Potency [1] | Potency [2] | Potency [3] | Potency [4] | Potency [5] | Potency [6] | outcome [7] | Potency [8] | outcome [9] | outcome [10] | outcome [11] | Potency [12] | outcome [13] | Potency [14] | outcome [15] | Potency [16] | Potency [17]

Brc1c2ccccc2c(Br)c2ccccc12
inactive: activation [1] 1.86% [at 8.08 µM] | activity change, negative = cytotoxicity [2] 12.3% [at 8.08 µM] | activity, negative = cytotoxicity [3] 21.9% [at 8.08 µM] | activity change, negative = cytotoxicity [4] -7.1% [at 8.08 µM] | fluorescence, % of fluorescein control [6] 0.0196% [at 3.72 µM] | fluorescence, % of triamterene [7] 0.364% [at 3.72 µM] | fluorescence, % of fluorescent control [8] -0.0447% [at 3.72 µM] | fluorescence, % of fluorescein [9] 0.0022% [at 3.72 µM] | fluorescence, % of fluorescent control [10] 0.357% [at 3.72 µM] | activity change [11] -0.0415% [at 3.72 µM] | fluorescence, % of fluorescent control [18] 0.0422% [at 3.72 µM] | fluorescence, % of Rose Bengal [12] 0.241% [at 3.72 µM] | fluorescence, % of fluorescent control [13] 0.581% [at 3.72 µM] | fluorescence, % of fluorescein control [14] 0.0474% [at 3.72 µM] | fluorescence, % of fluorescent control [15] 1.18% [at 3.72 µM]
active: Potency [16] 0.882 µM

c1cc(CCCc2ccncc2)ccn1
inactive: Potency [1] | Potency [2] | Potency [4] | Potency [5] | Potency [6] | outcome [7] | Potency [8] | outcome [9] | outcome [10] | outcome [11] | Potency [18] | Potency [12] | outcome [13] | outcome [15] | Potency [16] | Potency [17]

CC(C)(CO)[N+](=O)[O-]
inactive: Potency [1] | Potency [2] | Potency [3] | Potency [4] | Potency [5] | outcome [7] | Potency [8] | outcome [9] | outcome [10] | outcome [11] | Potency [18] | Potency [12] | outcome [13] | Potency [14] | outcome [15] | Potency [16] | Potency [17]

C[Si](C)(CCCN)O[Si](C)(C)CCCN
inactive: Potency [1] | Potency [2] | Potency [3] | Potency [4] | Potency [6] | outcome [7] | Potency [8] | outcome [9] | outcome [10] | outcome [11] | Potency [18] | Potency [12] | Potency [14] | outcome [15] | Potency [16] | Potency [17]

CCOC(=O)NCCOc1ccc(Oc2ccccc2)cc1
active: Potency [19] 27.3 µM
inactive: Potency [1] | Potency [2] | Potency [5] | Potency [6] | Potency [8] | outcome [9] | outcome [10] | outcome [11] | Potency [12] | outcome [13] | Potency [14] | outcome [15]

Cc1oc(-c2ccccc2)nc1CCOc1cccc2c1ccn2CCC(=O)O
inactive: Potency [1] | Potency [2] | Potency [4] | Potency [5] | outcome [7] | Potency [8] | outcome [9] | outcome [10] | Potency [18] | Potency [12] | outcome [13] | Potency [14] | Potency [17]

Nc1ccc(N)c2c1C(=O)c1ccccc1C2=O
inactive: Potency [1] | Potency [2] | Potency [5] | Potency [6] | outcome [7] | Potency [8] | outcome [9] | outcome [10] | outcome [11] | Potency [18] | Potency [12] | Potency [14] | outcome [15]
active: Potency [3] 27.3 µM

OC(CN1CCC(Cc2ccc(F)cc2)CC1)c1ccc(Cl)cc1 (centres undefined)
inactive: Potency [1] | Potency [2] | Potency [3] | Potency [4] | Potency [5] | Potency [6] | Potency [8] | outcome [9] | outcome [10] | outcome [11] | Potency [18] | Potency [12] | outcome [13] | Potency [14] | outcome [15] | Potency [16] | Potency [17]

O=C(O)c1ccc(-n2nc(-c3ccccc3O)nc2-c2ccccc2O)cc1
active: Potency [2] 13.3 µM
inactive: Potency [1] | Potency [4] | Potency [5] | Potency [6] | outcome [7] | Potency [8] | outcome [9] | outcome [10] | outcome [11] | Potency [18] | Potency [12] | outcome [13] | Potency [14] | outcome [15]
